Source: PubChem BioAssay
HCV inh = blocks hepatitis C virus. Huh7.5.1 HCVcc-Cre infection, luciferase reporter, 44 h. Potency, µM (highest dose often 41.8 µM), hits mostly inhibitors. hit rate 3.4% among 340,000. AID 651820; active = well fitted inhibition curve with a large enough effect; inconclusive = small, poorly fitted or top-dose-only effect, or another doubt; inactive = no such curve, though single readings can be large or run the other way
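Seed cells (1,000/well) for 4 h; treat with compound and infect with HCVcc-Cre, moi about 0.5. Incubate 44 h, then detect luciferase activity.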
Marburg entry inh = blocks Marburg virus binding to or entry into cells; hit rate 1.8% among 300,000; Potency, µM (titrated, usually from 37.8 µM), actives largely listed as inhibitors; AID 540276; Marburg virus pseudotyped entry inhibition, cell reporter; calls by dose curve; tested in HEK293 cells
FMDV inh = blocks foot and mouth disease virus. AID 1159524. hit rate 1.2% among 410,000. FMDV antiviral cell-based qHTS. Potency, µM (series often up to 57.9 µM), actives largely listed as inhibitors; calls by dose curve; tested in HEK293T cells; note: read-out not given here; nearly all actives have a fitted effect of over 45% in size
Lassa entry inh = blocks Lassa virus binding to or entry into cells | Potency, µM (doses to about 37.9 µM), actives largely listed as inhibitors | Lassa virus pseudotype entry inhibition, cell reporter | hit rate 1.2% among 300,000; calls by dose curve; tested in HEK293 cells; note: nearly all actives have a fitted effect of over 50% in size
HCMV inh = blocks human cytomegalovirus replication | HFF cells, HCMV-luciferase reporter, 72 h; stronger effect = lower value | hit rate 4.5% among 410,000 | activity change, negative = inhibition, % at 57.5 µM; in the data active = activity change below about -60%; inconclusive = no clear call, values can overlap the other calls; inactive = above about -39%
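Two-dose cell screen: HFF monolayers treated with compounds and infected with luciferase-expressing HCMV at 1 PFU/cell, 72 h at 37C, then lysed for luciferase measurement.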
Hits are given with their value; n = inactive; u = inconclusive; x = no result shown. Hits are enriched below; roughly 7.9% of the tested compounds scored in any of these assays.

SMILES | HCV inh | Marburg entry inh | FMDV inh | Lassa entry inh | HCMV inh
Cc1ccc(Cn2c(SCC(=O)N3CC(=O)Nc4ccccc43)nc3ccccc3c2=O)cc1 | 10µM | u | n | u | -76.3
N#Cc1ccccc1NC(=O)Cn1cnc2onc(-c3cccc(F)c3)c2c1=O | x | x | n | n | n
Cc1nn(-c2ccccc2)c(N2CCCC2)c1/C=N/NC(=O)c1cc(-c2cccnc2)nc2ccccc12 | 14.1µM | u | n | u | n
COc1cc(NC(=O)c2ccc(F)cc2)c(OC)cc1Cl | u | n | n | n | n
NS(=O)(=O)c1ccc(CCNC(=O)CNCCc2ccc(C(F)(F)F)cc2)cc1 | u | x | u | x | -61
Cc1cccc(NS(=O)(=O)c2ccc(-c3cnc(C4CC4)o3)cc2)c1C | u | x | n | x | u
O=C1CCN(Cc2ccccc2)CCN1CCOc1ccccc1 | u | x | n | x | -77
CC(=O)c1cccc(NS(=O)(=O)c2ccc(-c3cnc(C4CC4)o3)cc2)c1 | u | x | n | x | -85.4
O=C(CSc1ccccc1)Nc1ccc(N2CCOCC2)c(F)c1 | n | x | n | x | n
CC1CCN(C(=O)COC(=O)Cn2cnc3ccccc32)CC1 | n | u | n | n | -66.8
COc1ccc(C2=Nc3ccccc3C2(O)CCN2C(=O)c3ccccc3C2=O)cc1 (configuration not stated) | 0.891µM | n | n | x | n
O=C(CN1C(=O)c2ccccc2S1(=O)=O)c1ccccc1F | n | u | u | u | u
COc1cccc(NC(=O)c2ccc(CN3CCN(c4ccccc4)CC3)cc2)c1 | 14µM | 5.8µM | u | u | -67
CCC(OCC(O)CN1CCCCC1)c1ccccc1 (configuration not stated) | n | x | n | x | n
CCOCc1c(C(=O)Nc2ccc3nc(N4CCOCC4)sc3c2)oc2ccccc12 | u | u | 20µM | u | n
Cc1nc2ccccn2c1C(=O)NNS(=O)(=O)c1ccc(C(C)(C)C)cc1 | u | u | u | u | -63.5
Cc1cccc(N2CCN(C(=O)c3ccccn3)CC2C)c1 (configuration not stated) | n | n | n | n | n
O=C(NNC1=NCCCCC1)c1cccc([N+](=O)[O-])c1 | n | n | n | n | n
Cn1c(=O)c2c(SCC(=O)NCc3ccc(F)cc3)nc(-c3ccccc3Cl)nc2n(C)c1=O | x | x | n | n | n
Cc1nn(Cc2c(F)c(F)c(F)c(F)c2F)c(C)c1NC(=O)c1ccc(COc2ccccc2Cl)cc1 | n | n | n | n | n
CCc1nnc(NC(=O)c2ccc(S(=O)(=O)N3CCCc4ccccc43)cc2)o1 | u | u | x | u | -64.4
Cc1ccc(C)c(NC(=O)CSc2nc(C)cs2)c1 | n | x | n | x | n
Cc1ccc(C(=O)N2N=C(c3cccc(NS(C)(=O)=O)c3)CC2c2cccs2)cc1 (configuration not stated) | u | x | n | x | -60
CCOC(=O)C1CCCN(C(=O)c2cccc(S(=O)(=O)N(C)c3ccc(C)cc3)c2)C1 (configuration not stated) | u | x | u | x | n
COc1cccc(C2CNC3(CCCC(C)C3)c3[nH]c4ccccc4c32)c1OC (configuration not stated) | n | x | n | x | -65
SMILES | HCV inh | Marburg entry inh | FMDV inh | Lassa entry inh | HCMV inh
CCOC(=O)c1cc(S(=O)(=O)N2CCN(c3ccc(OC)cc3)CC2)[nH]n1 | x | x | n | n | -112.3
Cc1cc(C)c(S(=O)(=O)N2CCN(C(=O)C(C)Cn3nc(C)nc3C)CC2)c(C)c1 (configuration not stated) | n | n | n | n | n
Cc1ccc(NC(=O)c2cc(N3C(=O)C=CC3=O)ccc2N2CCOCC2)cc1 | 10µM | n | u | x | u
COc1ccc(S[C@]2(C(=O)N3CCCC3)CC(=O)N(c3ccccc3)[C@@H]2c2ccc(OC)cc2)cc1 | x | x | x | x | n
CC(C)CN(Cc1cc(=O)oc2cc(-c3ccccc3)c(O)cc12)CC(C)C | 14µM | x | n | x | n
CCOC(=O)C1CCCN(S(=O)(=O)c2cc(C(=O)OC)n(C)c2)C1 (configuration not stated) | 6.3µM | x | u | x | -60
Cc1ccc(O)c(NC(=S)NC(=O)/C=C/c2ccco2)c1 | n | u | n | u | n
CCCCn1c2ccc(F)cc2c2nnc(SCCN3CCCCC3)nc21 | u | n | u | n | n
Cc1cccc(N2CCN(C(=O)c3cccc(-n4c(C)nc5cccnc54)c3)CC2)c1C | x | x | u | n | u
NC(=S)Nc1ccccc1Br | n | n | n | n | n
Cc1c(NC(=O)Nc2ccccc2C(F)(F)F)sc2nc3n(c(=O)c12)CCC(C)CC3 (configuration not stated) | x | n | n | x | n
